# Calls of active or inactive are those of the source. Rule as the data show it, unless noted: active = inhibition above about 80%; inactive = the rest.
# Tests used:
# [1] = system: Aerobactin synthetase IucA (Klebsiella pneumoniae); experiment: IucA aerobactin synthetase inhibitors, biochemical, Tocris library, absorbance (AID 1345561; call rule not given here;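 also: 100% = enzyme without compound and 0% = no enzyme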); conditions: purified IucA enzyme assay, absorbance (OD) read-out; stronger effect = lower value;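 tested at 8 µM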
# [2] = sensitizers of A549 cells to miR-34 induction, primary screen, imaging, A549 dox-inducible miR-34, nuclei and caspase counts (AID 1347080;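 active = compounds whose cell count with miR-34 switched on is under 0.7 times the count with it off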); conditions: A549 miR-34 inducible, Hoechst nuclei count, 48 h
# [3] = viability rescue of complex I mutant cybrids, primary screen, cell-based, galactose medium, ATP luminescence (AID 1645843;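 active = z-score of at least 1.8 in each of two replicates, scored against plate mean and spread of sample wells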;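 also: positive z means more ATP and so rescue of galactose-driven cybrid death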); conditions: complex I mutant cybrid cells, 72 h, stronger effect = higher value
# [4] = LFS_MB_P medulloblastoma growth inhibition, cell-based, chromothripsis tumors, cisplatin or BGB combos (AID 1671449); conditions: LFS_MB_P medulloblastoma cells;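 also: cells exposed for 96 hours; 0% = vehicle DMSO and 100% = killing by high DMSO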
# [5] = HDN33 neuroblastoma growth inhibition, cell-based, chromothripsis tumors, cisplatin or BGB combos (AID 1671450); conditions: HDN33 neuroblastoma cells, stronger effect = higher value;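 also: cells exposed to compound for four days; 0% = vehicle DMSO and 100% = cell killing by high DMSO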
# [6] = ICB984 medulloblastoma cell growth inhibition, synergistic combos for chromothripsis tumors, cisplatin or BGB combos (AID 1671451; call rule not given here;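 also: cells exposed for 96 hours before readout; 0% = vehicle DMSO and 100% = killing by high DMSO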); conditions: ICB984 medulloblastoma cells, drug combinations, stronger effect = higher value
# [7] = LFS_MB_1R medulloblastoma cell growth inhibition, synergistic combos for chromothripsis tumors, cisplatin or BGB combos (AID 1671452); conditions: LFS_MB_1R medulloblastoma cells, stronger effect = higher value;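 also: cells exposed for 96 hours before readout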
# [8] = HTB85 osteosarcoma cell growth inhibition, synergistic combos for chromothripsis tumors, BGB or cisplatin IC20 combos (AID 1671453); conditions: HTB85 osteosarcoma cells, drug combinations, stronger effect = higher value;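 also: cells exposed for 96 hours before readout; 0% = vehicle DMSO and 100% = high DMSO killing control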
# [9] = CRL2098 osteosarcoma cell growth inhibition, synergistic combos for chromothripsis tumors, BGB or cisplatin IC20 combos (AID 1671454); conditions: CRL2098 osteosarcoma cells, drug combinations, stronger effect = higher value;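 also: cells exposed for 96 h before readout; 0% = vehicle DMSO and 100% = killing by high DMSO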
# [10] = HD-MB03 medulloblastoma cell growth inhibition, synergistic combos for chromothripsis tumors, BGB or cisplatin IC20 combos (AID 1671455; in the data active = inhibition above about 83%;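 also: 0% = vehicle DMSO and 100% = high DMSO as cytotoxic control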); conditions: HD-MB03 medulloblastoma cells, stronger effect = higher value
# [11] = UWB1.289 ovarian carcinoma cell growth inhibition, synergistic combos for chromothripsis tumors, BGB or cisplatin combos (AID 1671456); conditions: UWB1.289 ovarian carcinoma cells, stronger effect = higher value;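 also: cells exposed to compound for four days; 0% = vehicle DMSO and 100% = killing by high DMSO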
# [12] = LFS_MB_2R medulloblastoma cell growth inhibition, synergistic combos for chromothripsis tumors, cisplatin combos (AID 1671457); conditions: LFS_MB_2R medulloblastoma cells, stronger effect = higher value;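 also: cells exposed to compound for four days before readout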
# [13] = MDA-MB-436 breast carcinoma cell growth inhibition, synergistic combos for chromothripsis tumors, BGB or cisplatin combos (AID 1671458; call rule not given here;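 also: cells exposed for 96 hours; 0% = vehicle DMSO and 100% = killing by high DMSO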); conditions: MDA-MB-436 breast carcinoma growth inhibition, drug combinations, stronger effect = higher value
# [14] = UWB1.289_BRCA1 ovarian cancer growth, cell-based, BGB or cisplatin combinations (AID 1671459); conditions: UWB1.289 BRCA1 ovarian carcinoma, drug combinations, stronger effect = higher value
# [15] = human astrocyte viability loss, single and combined drugs, cytotoxicity control for chromothriptic childhood tumor combination screen, cell-based, BGB or cisplatin IC20 combos (AID 1671460); conditions: Human astrocytes, drug combinations, stronger effect = higher value;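 also: cells exposed to compounds for 96 hours before viability readout; 0% = vehicle and 100% = killing control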
# [16] = growth inhibition of BT084 medulloblastoma cells, cell-based, ICGC_MB145, cisplatin and BGB IC40 combos (AID 1671461); conditions: drug combinations, stronger effect = higher value;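 also: cells exposed to drugs for 96 hours; 0% = vehicle DMSO and 100% = high DMSO full killing control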
# [17] = growth inhibition of RCMB18 medulloblastoma cells, cell-based, cisplatin and BGB IC40 combos (AID 1671462); conditions: stronger effect = higher value;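 also: cells exposed to compound for four days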
# [18] = growth inhibition of CRL1545 osteosarcoma cells, cell-based, cisplatin and BGB IC20 combos (AID 1671464); conditions: stronger effect = higher value;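 also: cells exposed to compound for 96 hours before readout; 0% = vehicle DMSO and 100% = high DMSO killing control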
# [19] = measured here: combination with BGB IC40, at 0.05 µM
# [20] = measured here: with BGB IC20 combination, at 0.5 µM
# [21] = measured here: with cisplatin IC20 combination, at 0.5 µM
# [22] = measured here: combination with cisplatin, at 0.5 µM
# [23] = measured here: combination with cisplatin, at 5 µM
structure (smiles),measurement,setting,value
O=c1[nH]cnc2ccccc12,remaining activity,[1],102% (inactive)
same,fold change,"[2]; stronger effect = lower value, cell number ratio, induced over uninduced",0.942 (inactive)
same,fold change,[2]; measured here: relative caspase fold change +Dox/-Dox,1.88
same,cell count,"[2]; measured here: total cells with miR-34 induction, stronger effect = lower value",8900
same,cell count,[2]; measured here: total cells without miR-34 induction,9450
same,z-score,[3],-0.085 (inactive)
same,inhibition,"[4]; at 0.5 µM, stronger effect = higher value",-17.1% (inactive)
same,inhibition,"[4]; measured here: combination with BGB IC20, at 0.005 µM",-35.2%
same,inhibition,"[4]; measured here: combination with BGB IC40, at 0.005 µM",-30.5%
same,inhibition,[4]; [19],-20.2%
same,inhibition,"[4]; measured here: combination with cisplatin, at 0.5 µM, stronger effect = higher value",-41%
same,inhibition,"[4]; measured here: combination with cisplatin, at 5 µM, stronger effect = higher value",-52.6%
same,inhibition,"[5]; BGB combo, at 5 µM",-24.4%
same,inhibition,[5]; at 0.5 µM,-4.24% (inactive)
same,inhibition,"[5]; cisplatin combo, at 5 µM",7.34%
same,inhibition,[5]; [20],2.06%
same,inhibition,[5]; [21],-23.5%
same,inhibition,"[5]; single agent, at 5 µM",3.32%
same,inhibition,"[6]; BGB IC20 combo, at 0.005 µM",-9.29%
same,inhibition,"[6]; BGB IC40 combo, at 0.005 µM",-31.8%
same,inhibition,"[6]; BGB IC40 combo, at 0.05 µM",-19.2%
same,inhibition,[6]; at 0.5 µM,-16.4% (inactive)
same,inhibition,"[6]; cisplatin combo, at 0.05 µM",-23.5%
same,inhibition,"[6]; cisplatin combo, at 0.5 µM",-12.5%
same,inhibition,"[6]; cisplatin combo, at 5 µM",-22.5%
same,inhibition,"[6]; measured here: 5 uM single agent, at 5 µM",-4.22%
same,inhibition,[7]; at 0.5 µM,-18.8% (inactive)
same,inhibition,[7]; [19],-25.1%
same,inhibition,[7]; [22],-17.4%
same,inhibition,[7]; [23],-38.3%
same,inhibition,[8]; at 0.5 µM,-3.81% (inactive)
same,inhibition,"[8]; measured here: with BGB IC20, at 0.5 µM",-2.72%
same,inhibition,"[8]; measured here: with BGB IC20, at 5 µM",7.21%
same,inhibition,"[8]; measured here: with cisplatin IC20, at 0.5 µM",2.1%
same,inhibition,"[8]; measured here: with cisplatin IC20, at 5 µM",-54.4%
same,inhibition,"[8]; single agent, at 5 µM",-7.3%
same,inhibition,[9]; at 0.5 µM,-61.6% (inactive)
same,inhibition,"[9]; measured here: combination with BGB at IC20, at 0.5 µM",-35.5%
same,inhibition,"[9]; measured here: combination with cisplatin at IC20, at 0.5 µM",-103%
same,inhibition,[10]; at 0.5 µM,4.79% (inactive)
same,inhibition,"[10]; measured here: combo with BGB at IC20, at 0.5 µM",10.7%
same,inhibition,"[10]; measured here: combo with cisplatin at IC20, at 0.5 µM",11.6%
same,inhibition,[11]; at 0.5 µM,2.5% (inactive)
same,inhibition,"[11]; measured here: inhibition with BGB combination, at 0.05 µM",-5.21%
same,inhibition,"[11]; measured here: inhibition with cisplatin combination, at 0.05 µM",-17.2%
same,inhibition,[12]; at 0.5 µM,-8.8% (inactive)
same,inhibition,[12]; [22],-21.4%
same,inhibition,[12]; [23],-15.8%
same,inhibition,[13]; at 0.5 µM,-5.02% (inactive)
same,inhibition,"[13]; measured here: BGB combination, at 0.5 µM",-15%
same,inhibition,"[13]; measured here: BGB combination, at 5 µM",-20.2%
same,inhibition,"[13]; measured here: cisplatin combination, at 0.5 µM",-1.15%
same,inhibition,"[13]; measured here: cisplatin combination, at 5 µM",-18.2%
same,inhibition,"[14]; BGB combination, concentration series, at 5 µM",11.1%
same,inhibition,[14]; at 0.5 µM,0.09% (inactive)
same,inhibition,"[14]; cisplatin combination, concentration series, at 5 µM",-4.56%
same,inhibition,[15]; at 0.5 µM,12.5% (inactive)
same,inhibition,"[15]; measured here: combo with BGB IC20, at 0.5 µM",-1.33%
same,inhibition,"[15]; measured here: combo with cisplatin IC20, at 0.5 µM",21.8%
same,inhibition,[16]; at 0.5 µM,-14% (inactive)
same,inhibition,"[16]; cisplatin combination, at 0.5 µM",-49.4%
same,inhibition,"[16]; cisplatin combination, at 5 µM",-11.8%
same,inhibition,"[16]; measured here: BGB IC40 combination 0.05 uM, at 0.05 µM",-51.7%
same,inhibition,"[16]; single agent, at 5 µM",12.2%
same,inhibition,[17]; at 0.5 µM,-16.1% (inactive)
same,inhibition,"[17]; cisplatin combo, at 5 µM",-26.7%
same,inhibition,"[17]; measured here: BGB IC40 combination, at 0.05 µM",-1.26%
same,inhibition,[17]; [22],-25.5%
same,inhibition,"[17]; single agent, at 5 µM",-13.2%
same,inhibition,[18]; at 0.5 µM,0.67% (inactive)
same,inhibition,[18]; [20],-3.84%
same,inhibition,[18]; [21],1.34%
same,inhibition,"[18]; single agent, at 0.05 µM",-24.3%
same,inhibition,"[18]; single agent, at 5 µM",-5.49%

# Reference: PubChem BioAssay
